Among the data in ChEMBL document CHEMBL1201862, “PubChem BioAssay data set” (2004) are GI50 values, retold here.

The whole screen tested about 48,000 sequences, of which about 6,100 (13%) were called active. Rule as the data show it: active = GI50 up to about 1.1 µM and inactive = higher. The entries come from a sample that favours actives as a whole. Potency and affinity values are given separately.

In the assay the test system is SR.
CISPLATIN, CHEMBL11359: halving of growth (GI50) required 618 nM.

For “[Bis(aminomethyl)tetramethylenesilane]tetrachloropaltinum(IV), CHEMBL2146189”, the GI50 (in general, the concentration at which growth is held to half of that of the control) was 499 nM.

Regarding “[Bis(aminomethyl)dimethylsilane]tetrachloroplatinum(IV), CHEMBL2146190”, it took 3440 nM to inhibit growth by half (GI50).

For the substance “[Bis(aminomethyl)diethylsilane]tetrachloroplatinum(IV), CHEMBL2146203”, it took 382 nM to inhibit growth by half (GI50).

Turning to “[Bis(aminomethyl)pentamethylenesilane]dichloropaltinum(II), CHEMBL2146202”, the GI50 amounted to 1490 nM.

As for “[Bis(aminomethyl)tetramethylenesilane]dichloropaltinum(II), CHEMBL2146205”, growth was halved (GI50) at 3520 nM.

With “[Bis(aminomethyl)pentamethylenesilane]tetrachloropaltinum(IV), CHEMBL2146204”, the GI50 was determined as 422 nM.

“mu-(1,7-nanodiamine-N,N')bis-(cis-aminedichloroplatimum (II)), CHEMBL2146215” yielded a GI50 of 2780 nM.
